# Measured values as given in PubChem BioAssay AID651692 (Broad Institute, 2012).
# Results with a measured potency or affinity are listed apart. Active and inactive are the calls of the source.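 Rule for the calls: active = fitted half-maximal concentration for loss of cell signal no higher than twice the top valid tested concentration; inconclusive = flat curve at 30 to 70% inhibition, or poor fit; inactive = flat within 30%, signal rise, or potency above limit.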
# Assay: MDA-MB-231 cell growth inhibition, dose response, cytotoxicity control for RAD54 inhibitor project, CellTiter-Glo luminescence, cherry-pick (AID 651692);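 note: more negative values mean stronger loss of viable cell signal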
# Details: MDA-MB-231 viability, 24 h; series mostly up to 26 µM
row,SMILES,outcome
1,Cc1ccc2nc3c(c(Nc4ccc5c(c4)OCCO5)c2c1)CCC3,inactive
2,Cc1cc(N2CCN(C)CC2)nc2ccc(NC(=S)NCCN3CCc4ccccc4C3)cc12,inactive
3,Oc1ccc(Nc2nc(N3CCCC3)c3ccccc3n2)cc1,inactive
4,c1ccc(-c2nc(NCCCn3ccnc3)c3oc4ccccc4c3n2)cc1,inactive
5,CCOC(=O)c1c(C)n(C)c2ccc(OCC(O)CN3CCN(C)CC3)cc12 (stereo not given),inactive
6,CN(C)CCCNc1nc2cc(-c3ccc(F)cc3)sc2c(=O)n1C,inactive
7,Cc1ccsc1-c1cc2nc(NCCCN(C)C)n(C)c(=O)c2s1,inactive
8,COc1cc2c3c(cccc3c1)C(=O)N(CCN1CCCC1)C2=O,inactive
9,CCN(CC)CC(=O)Nc1cccc2c1C(=O)c1ccccc1C2=O,inactive
10,C=CCN1C(=O)C(C)(C)Nc2ccccc21,inactive
11,Oc1ccc(CCNc2c3ccccc3nc3ccccc23)cc1O,inactive
12,N=c1c(C(=O)NCCN2CCOCC2)cc2c(=O)n3ccccc3nc2n1CCc1ccccc1,inactive
13,CCN(CC)CC(=O)Nc1cc(N(C)C)nc2ccccc12,inactive
14,CCOC(=O)c1cnc2c(C)cc(C)cc2c1NCCCN1CCOCC1,inactive
15,CCN(CC)CCNc1cccc2sc3ccccc3c(=O)c12,inactive
16,CN(C)CCN(C(=O)CN1C(=O)c2ccccc2C1=O)c1nc2cc3c(cc2s1)OCO3,inactive
17,NNC(=O)c1oc2nc(-c3cccs3)cc(-c3ccco3)c2c1N,inactive
18,COc1cccc2c1-c1c(O)cccc1C2=O,inactive
19,CCN1CCCC1CNC(=O)c1cc2c(-c3cccc(OC)c3)nn(C)c2s1 (stereo not given),inactive
20,CCCCN(CC)CCNC(=S)Nc1ccc2nc(N3CCN(C)CC3)cc(C)c2c1,inactive

row,SMILES,outcome
1,O=C(Nc1cccc([N+](=O)[O-])c1)c1cc(S(=O)(=O)N2CCOCC2)cs1,inactive
2,Cc1nc2nc(C)c(C)nc2nc1C,inactive
3,COC(=O)c1c(NC(=O)c2ccco2)sc2c1CCN(C(C)C)C2,inactive
4,CN1CCN(c2ncnc3c2[nH]c2ccc(F)cc23)CC1,inactive
5,O=c1cc(CSc2n[nH]c(=O)n2C2CC2)c2ccc(O)cc2o1,inactive
6,CCN(CC)Cc1cc(Nc2ccnc3cc(Cl)ccc23)ccc1O,inactive
7,Cc1ccc2nc(Cl)c3cc(C(=O)NCCCN4CCCC4)sc3c2c1,inactive
8,Cc1ccc(OCC(=O)Nc2cccc(-c3nnc(-c4ccccc4)o3)c2)c(C)c1,inactive
9,Cc1cccn2c(=O)c3cc(C(=O)NCc4ccccc4)c(=N)n(CCCN4CCOCC4)c3nc12,inactive
10,c1ccc2c(c1)[nH]c1c(N3CCN(C4CCCCC4)CC3)ncnc12,inactive
11,CN1CCN(CC(=O)Nc2nc(-c3c[nH]c4ccccc34)cs2)CC1,inactive
12,CN(C)CCNC(=O)c1cccc(-c2cnc3c(NC=O)cc(-c4ccc(S(C)(=O)=O)cc4)cn23)c1,inactive
13,CCCC(c1nnnn1Cc1ccc(OC)cc1)N1CCN(c2ccccc2)CC1 (stereo not given),inactive
14,c1ccc(-c2nnc(SCc3nc4ccccc4[nH]3)o2)cc1,inactive
15,CN(C)CCNC(=O)c1cccc(-c2cnc3c(NC=O)cc(-c4ccc(C(=O)N5CCOCC5)cc4)cn23)c1,inactive
16,CCN(CC)CCNc1ccc(CO)c2sc3ccccc3c(=O)c12,inactive
17,OCCN1CCN(c2ncnc3c2sc2nc(N4CCOCC4)c4c(c23)CCC4)CC1,inactive
18,CCc1nc(Nc2ccncc2)c2oc3ccccc3c2n1,inactive
19,CCN(CC)CCNc1ccc(CO)c2oc3ccccc3c(=O)c12,inactive
20,c1ccc(-c2nc(NCCCN3CCOCC3)c3ccccc3n2)cc1,inactive
